In the supplement of paper PMC7393113:
Counter-ions that a name gives are not always drawn. ± gives the standard deviation of the averaged measurements.

Test system: iBMDM (immortalised mouse bone-marrow-derived macrophages), LPS-stimulated
Assay: mitochondrial superoxide (MitoSOX fluorescence) fold increase over unstimulated control; higher = more LPS-induced mitochondrial ROS (less inhibition)
Conditions: inhibitor concentration: 500 nM, LPS: 100 ng/ml
Summary of the method: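 Immortalised mouse bone-marrow-derived macrophages in black 96-well plates were kept in phenol-red-free 1% FCS/DMEM for 20 h, pretreated 30 min with kinase inhibitors (500 nM), loaded with 1 μM MitoSox for 10 min and then given LPS (100 ng/ml). Fluorescence at excitation/emission 510/580 nm was read on a ClarioStar plate reader every 60 min for 4 h, with wells in triplicate. Mitochondrial superoxide is given as fold induction over untreated macrophages, averaged across replicates.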

Row | SMILES | mitochondrial superoxide (time after LPS: 1 h) | mitochondrial superoxide (time after LPS: 2 h) | mitochondrial superoxide (time after LPS: 4 h)
1 | Cc1[nH]nc2ccc(-c3cncc(OC[C@@H](N)Cc4ccccc4)c3)cc12 | 1.24 ± 0.1 | 1.43 ± 0.11 | 1.68 ± 0.098
2 | N#Cc1c(Oc2ccc(F)c(NC(=O)Cc3cccc(C(F)(F)F)c3)c2)ccc2nc(NC(=O)C3CC3)sc12 | 1.35 ± 0.087 | 1.49 ± 0.076 | 1.66 ± 0.076
3 | O=c1cc(-c2cccc3c2Sc2ccccc2S3)oc(N2CCOCC2)c1 | 1.39 ± 0.034 | 1.48 ± 0.063 | 1.51 ± 0.084
4 | COc1cc(Nc2nc3ccccc3nc2NS(=O)(=O)c2ccc(NC(=O)c3ccc(C)c(OC)c3)cc2)cc(OC)c1 | 1.17 ± 0.022 | 1.23 ± 0.06 | 1.33 ± 0.061
5 | COc1ccc(-c2ccc3ncc4c(c3c2)n(-c2ccc(N3CCNCC3)c(C(F)(F)F)c2)c(=O)n4C)cn1 | 1.1 ± 0.041 | 1.27 ± 0.078 | 1.49 ± 0.077
6 | O=C1Nc2ccc(I)cc2C1=Cc1cc(Br)c(O)c(Br)c1 | 1.1 ± 0.039 | 1.07 ± 0.074 | 1.09 ± 0.014
7 | CCn1c(N)c(C(=O)NC)c(=O)c2ccc(C#CC(C)(O)COC)nc21 (stereo unspecified) | 1.11 ± 0.027 | 1.22 ± 0.042 | 1.33 ± 0.051
8 | Cc1c(Cn2c(C)nc3c(C(=O)O)cc(N4CCOCC4)cc32)cccc1C(F)(F)F | 1.394 ± 0.013 | 1.502 ± 0.0056 | 1.61 ± 0.048
9 | CC(C)CCN1c2nc(Nc3cc(F)c(O)c(F)c3)ncc2N(C)C(=O)C1C (stereo unspecified) | 1.14 ± 0.036 | 1.21 ± 0.047 | 1.321 ± 0.0097
10 | Nc1nc(Nc2ccc(S(N)(=O)=O)cc2)nn1C(=O)c1c(F)cccc1F | 1.15 ± 0.04 | 1.13 ± 0.027 | 1.11 ± 0.021
11 | COc1cc(Nc2ncc(F)c(Nc3ccc4c(n3)NC(=O)C(C)(C)O4)n2)cc(OC)c1OC [R406 (free base)] | 1.23 ± 0.07 | 1.32 ± 0.041 | 1.29 ± 0.065
12 | Cc1csc(-c2nnc(Nc3ccc(Oc4ncccc4-c4ccnc(N)n4)cc3)c3ccccc23)c1 | 1.35 ± 0.042 | 1.5 ± 0.038 | 1.67 ± 0.046
13 | COc1cc(Nc2ncc(F)c(Nc3ccc4c(n3)NC(=O)C(C)(C)O4)n2)cc(OC)c1OC | 1.1 ± 0.027 | 1.14 ± 0.016 | 1.28 ± 0.11
14 | C=CC(=O)Nc1cccc(Nc2nc(Nc3ccc(N4CCN(C(C)=O)CC4)cc3OC)ncc2C(F)(F)F)c1 | 1.49 ± 0.069 | 1.49 ± 0.063 | 1.65 ± 0.12
15 | COCCOc1ccc2c(c1)ncn2-c1ccc2cccc(N3CCC(N)CC3)c2n1 | 1.15 ± 0.048 | 1.19 ± 0.035 | 1.3 ± 0.038
16 | N#CC1(c2ccc(NC(=O)c3cccnc3NCc3ccncc3)cc2)CCCC1 [Apatinib] | 1.09 ± 0.056 | 1.18 ± 0.021 | 1.36 ± 0.018
17 | NC(=O)c1cnc(N[C@@H]2CCCC[C@@H]2N)nc1Nc1cccc(-n2nccn2)c1 | 1.38 ± 0.058 | 1.57 ± 0.08 | 1.71 ± 0.11
18 | CC(C)NC[C@@H](C(=O)N1CCN(c2ncnc3c2[C@H](C)C[C@H]3O)CC1)c1ccc(Cl)cc1 | 1.25 ± 0.045 | 1.49 ± 0.11 | 1.7 ± 0.094
19 | O=c1ncn2nc(Sc3ccc(F)cc3F)ccc2c1-c1c(Cl)cccc1Cl | 1.16 ± 0.045 | 1.21 ± 0.014 | 1.28 ± 0.037
20 | CNC(=O)CN1CCC(Oc2cc3c(Nc4cccc(Cl)c4F)ncnc3cc2OC)CC1 [AZD8931 (Sapitinib)] | 1.12 ± 0.041 | 1.24 ± 0.048 | 1.37 ± 0.046
21 | CC(C)(C)c1nc(-c2cccc(NS(=O)(=O)c3c(F)cccc3F)c2F)c(-c2ccnc(N)n2)s1 | 1.25 ± 0.046 | 1.43 ± 0.054 | 1.73 ± 0.12
22 | N#CC(=Cc1ccc(O)c(O)c1)C(=O)NCc1ccccc1 [AG-490 (Tyrphostin B42)] | 1.35 ± 0.052 | 1.36 ± 0.041 | 1.44 ± 0.097
23 | Oc1ccc(-c2nc(-c3ccc(F)cc3)c(-c3ccncc3)[nH]2)cc1 | 1.32 ± 0.13 | 1.41 ± 0.13 | 1.57 ± 0.12
24 | Cc1ccc(S(=O)(=O)Nc2nc3ccccc3nc2Nc2ccc3nsnc3c2)cc1 | 1.4 ± 0.089 | 1.48 ± 0.091 | 1.56 ± 0.041
25 | NC1(Cc2ccc(Cl)cc2)CCN(c2ncnc3[nH]ccc23)CC1 | 1.31 ± 0.037 | 1.43 ± 0.058 | 1.68 ± 0.021
26 | CCN1C(=CC(C)=O)Sc2ccc(OC)cc21 | 1.417 ± 0.014 | 1.44 ± 0.089 | 1.63 ± 0.1

Row | SMILES | mitochondrial superoxide (time after LPS: 1 h) | mitochondrial superoxide (time after LPS: 2 h) | mitochondrial superoxide (time after LPS: 4 h)
27 | Cc1[nH]c(/C=C2\C(=O)Nc3ccccc32)c(C)c1CCC(=O)O [TSU-68 (SU6668, Orantinib)] | 2.12 ± 0.096 | 2.2 ± 0.093 | 2.16 ± 0.12
28 | CCS(=O)(=O)c1cccc(-c2cc(C(=O)NC3CCN(C)CC3)c(C)c3[nH]c4ncc(C)cc4c23)c1 | 1.31 ± 0.05 | 1.48 ± 0.079 | 1.64 ± 0.098
29 | CN1CC[C@H](c2c(O)cc(O)c3c(=O)cc(-c4ccccc4Cl)oc23)[C@H](O)C1 [Flavopiridol HCl] | 1.31 ± 0.077 | 1.48 ± 0.088 | 1.71 ± 0.06
30 | COc1ccc(-c2ccc3c(N4CCOCC4)nc(N4C[C@@H](C)O[C@@H](C)C4)nc3n2)cc1CO | 1.29 ± 0.041 | 1.24 ± 0.037 | 1.32 ± 0.068
31 | COc1cc2nccc(Oc3ccc(NC(=O)C4(C(=O)Nc5ccc(F)cc5)CC4)cc3)c2cc1OC | 1.41 ± 0.041 | 1.43 ± 0.017 | 1.51 ± 0.029
32 | CC(C)n1nc(-c2ccc3oc(N)nc3c2)c2c(N)ncnc21 | 1.34 ± 0.018 | 1.57 ± 0.055 | 1.78 ± 0.051
33 | O=C(NOCC(O)CO)c1cc(Br)c(F)c(F)c1Nc1ccc(I)cc1F (stereo unspecified) | 1.31 ± 0.033 | 1.3 ± 0.054 | 1.34 ± 0.065
34 | O=C(NCc1ccccc1)c1csc(Nc2ccncn2)n1 [Thiazovivin] | 1.11 ± 0.012 | 1.2 ± 0.078 | 1.29 ± 0.11
35 | CC(C)(O)CC(=O)NCCn1ccc2ncnc(Nc3ccc(Oc4cccc(C(F)(F)F)c4)c(Cl)c3)c21 | 1.14 ± 0.019 | 1.37 ± 0.12 | 1.62 ± 0.14
36 | COc1ccc2cc(-c3nc(-c4ccc([S+](C)[O-])cc4)[nH]c3-c3ccncc3)ccc2c1 (stereo unspecified) [Tie2 kinase inhibitor] | 0.981 ± 0.069 | 1.09 ± 0.058 | 1.19 ± 0.036
37 | CCCCOc1c(C(=O)c2c(F)cc(C)cc2F)c[nH]c2nncc1-2 | 1.16 ± 0.027 | 1.25 ± 0.066 | 1.37 ± 0.036
38 | O=C1C(c2c(O)[nH]c3ccccc23)=Nc2ccccc21 [Indirubin] | 1.22 ± 0.026 | 1.34 ± 0.073 | 1.42 ± 0.048
39 | CCn1c2ccccc2c2cc(Nc3ccnc(NCCCN4CCOCC4)n3)ccc21 | 1.41 ± 0.063 | 1.54 ± 0.086 | 1.67 ± 0.096
40 | Cn1c(=O)n(-c2ccc(C(C)(C)C#N)cc2)c2c3cc(-c4cnc5ccccc5c4)ccc3ncc21 [BEZ235 (NVP-BEZ235, Dactolisib)] | 1.47 ± 0.087 | 1.47 ± 0.084 | 1.61 ± 0.076
41 | O=C(/C=C/c1ccc(O)c(O)c1)c1ccc(O)cc1O [Butein] | 1.49 ± 0.065 | 1.65 ± 0.067 | 1.85 ± 0.019
42 | CC(=O)Nc1nc(C)c(-c2ccc(Cl)c(S(=O)(=O)NCCO)c2)s1 | 1.02 ± 0.067 | 1.15 ± 0.03 | 1.23 ± 0.048
43 | CC(C)CC(=O)Nc1n[nH]c2c1CN(C(=O)C1CCN(C)CC1)C2(C)C | 1.08 ± 0.049 | 1.13 ± 0.04 | 1.27 ± 0.079
44 | CCc1cnn2c(NCc3ccc[n+]([O-])c3)cc(N3CCCC[C@H]3CCO)nc12 | 1.28 ± 0.066 | 1.33 ± 0.055 | 1.63 ± 0.066
45 | COc1cccc(-c2cc(=O)c3ccccc3o2)c1N | 1.48 ± 0.098 | 1.57 ± 0.021 | 1.67 ± 0.04
46 | OCCn1cc(-c2ccc3c(c2)CC/C3=N\O)c(-c2ccncc2)n1 | 1.36 ± 0.044 | 1.45 ± 0.064 | 1.49 ± 0.02
47 | Cc1ccc(Nc2nccc(N(C)c3ccc4c(C)n(C)nc4c3)n2)cc1S(N)(=O)=O | 1.46 ± 0.059 | 1.563 ± 0.0056 | 1.65 ± 0.11
48 | O=C1NC(=O)/C(=C/c2ccc(-c3ccc(F)cc3O)o2)S1 | 1.4 ± 0.16 | 1.54 ± 0.25 | 1.78 ± 0.2
49 | Cc1nc(NC(=O)N2CCC[C@H]2C(N)=O)sc1-c1csc(C(C)(C)C)n1 | 1.31 ± 0.053 | 1.43 ± 0.015 | 1.64 ± 0.053
50 | N#C/C(=C(/N)Sc1ccc(N)cc1)c1ccccc1C(F)(F)F | 1.35 ± 0.024 | 1.42 ± 0.092 | 1.506 ± 0.0063
51 | S=C(NCc1ccc2c(c1)OCO2)N1CCN(c2ncnc3c2oc2ccccc23)CC1 [Amuvatinib (MP-470)] | 1.18 ± 0.12 | 1.21 ± 0.076 | 1.15 ± 0.063
52 | COc1ccc(S(=O)(=O)N(C(C)=O)c2ccccc2/C=C/c2cc[n+]([O-])cc2)cc1 | 1.15 ± 0.035 | 1.17 ± 0.058 | 1.32 ± 0.05
